Source: PubChem BioAssay (NCATS)
Results filed as inconclusive are left out. Where a call stands in place of a potency, no number is given. Calls of active or inactive are those of the source. Calls follow the shape of the dose curve; as a rule, active = well fitted curve in the direction sought with a large enough effect; inconclusive = small, poorly fitted or top-dose-only effect, or another doubt; inactive = no such curve, though single readings can be large; an effect the other way counts as inactive or inconclusive. Bridge positions count the residues as written; N and C are the ends. Square brackets hold non-standard residues; d marks the D form. Side chains are listed from the residue outwards. Peptide text beside a SMILES is read from it. * marks the point of attachment. Phg(4-OMe) = COc1ccc([C@H](N)C(=O)O)cc1; d(aIle) = CC[C@H](C)[C@@H](N)C(=O)O; d(aThr) = C[C@@H](O)[C@@H](N)C(=O)O; NMeF = CN[C@@H](Cc1ccccc1)C(=O)O; Isobutyryl = CC(C)C(=O)*

What was measured:
[1] = UWB1.289 Cancer Cell Toxicity qHTS against the NCATS CANVASS Library (AID 1347347); also: nearly all actives have a fitted effect of over 60% in size; also: potency is read from the fitted curve at half-maximal effect
Procedure, shortened: (§1)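 Per well, 1000 cells; exposure 72 h with compound at 11 final concentrations; readout CellTiter-Glo luminescence.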

[2] = HEK-293 Cancer Cell Toxicity qHTS against the NCATS CANVASS Library (AID 1347355); also: nearly all actives have a fitted effect of over 65% in size; also: potency is read from the fitted curve at half-maximal effect; as to outcome: series mostly up to about 46 µM
Procedure, shortened: (§2)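 1000 cells/well, 4 h pre-incubation 37 °C/5% CO2; 11-pnt titration; 72 h; CellTiter-Glo 15 min RT, luminescence.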

[3] = DH5-alpha competent E. coli microbial cell viability qHTS against the NCATS CANVASS Library (AID 1347377); conditions: outcome: dose series up to 46.1 µM unless noted
Procedure, shortened: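 Luminescent ATP read-out (BacTiter-Glo, 20 min RT) after overnight 37C culture of DH5-alpha E. coli with compounds; daunomycin control at 0.2 nM–9.2 uM final.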

[4] = qHTS for Inflammasome Signaling Inhibitors: IL-1-beta AlphaLISA screen against the NCATS CANVASS Library (AID 1347379);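 also: human THP-1 cells primed with LPS then triggered with ATP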
Procedure, shortened: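 THP-1, 1 hr compound pre-incubation, then LPS 250 ng/mL + ATP 1.25 mM (final); 16 hr total with compound; IL-1B AlphaLISA, ex 680/em 615 nm; 11-point qHTS, up to 57.5 uM final.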

[5] = Panc-1005 Cancer Cell Toxicity qHTS against the NCATS CANVASS Library (AID 1347349); also: nearly all actives have a fitted effect of over 60% in size; also: potency is read from the fitted curve at half-maximal effect
Procedure, shortened: as §1

[6] = KB-3-1 Cancer Cell Toxicity qHTS against the NCATS CANVASS Library (AID 1347366); also: nearly all actives have a fitted effect of over 75% in size
Procedure, shortened: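 Luminescence from CellTiter-Glo (10 min, room temperature) measured KB-3-1 viability after 72 hr compound exposure at 37C. Cells were seeded at 500/well and tested in an 11-point series.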

[7] = COV-362 Cancer Cell Toxicity qHTS against the NCATS CANVASS Library (AID 1347352); also: potency is read from the fitted curve at half-maximal effect
Procedure, shortened: as §2

[8] = qHTS for inhibitors of ER calcium dysfunction: SERCaMP assay screened against the NCATS CANVASS Library (AID 1347393); also: nearly all actives have a fitted effect of over 40% in size; also: potency is read from the fitted curve at half-maximal effect
Procedure, shortened: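 Thapsigargin-induced ER calcium depletion drives GLuc-SERCaMP secretion from SH-SY5Y cells; compounds given 16 h beforehand were scored by lowered coelenterazine luminescence after 4 h challenge.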

[9] = HPAF-II Cancer Cell Toxicity qHTS against the NCATS CANVASS Library (AID 1347346); also: nearly all actives have a fitted effect of over 55% in size; also: potency is read from the fitted curve at half-maximal effect
Procedure, shortened: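 1000 HPAF-II cells/well; 4 h pre-incubation; 11-pnt compound titration; 72 h, 37 degrees C/5% CO2; CellTiter-Glo, 15 min RT; luminescence read.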

In the case of `C[n+]1cc2cc(C(N)=O)[nH]c3c(=N)c(Cl)c(N)c1c23`, the Potency [1] is reported as “inactive”, the Potency [2] is reported as “inactive” and the outcome [3] is reported as “inactive”. For the same compound, the Potency [4] was “inactive”.
In the case of `C=CC(CCCCC)C1C(=O)NC(=O)C1C(=O)C1C2C(C)CC(C(=O)O)CC2CC1(O)C(=O)/C=C/C` (centres undefined), the Potency [1] is reported as “inactive”, the Potency [5] is reported as “inactive” and the Potency [6] is reported as “inactive”. For the same compound, the Potency [4] was “inactive”.
In the case of `COc1cc2c(cc1OC)[C@@H](c1ccc3c(c1)OCO3)C(C)C(C)C2=O` (some centres undefined), the Potency [7] is reported as “inactive” and the outcome [3] is reported as “inactive”.
In the case of `COc1cc2c(c(O)c1O)C(=O)c1c(coc1C)C2=O`, the Potency [1] is reported as 13.3 µM (active), the Potency [5] is reported as 9.43 µM (active) and the Potency [8] is reported as “inactive”.
In the case of `C=C1CC[C@@H](O[C@H]2C[C@@](O)([C@H](C)NC(=O)c3[nH]c(C)c(Cl)c3Cl)[C@H](O)[C@@H](C)O2)[C@@H]2C=C[C@H](C)C(/C(O)=C3/C(=O)[C@H](C(C)C)N([C@@H]4O[C@H](C)[C@H](OC(N)=O)[C@H](OC(C)=O)[C@@H]4OC)C3=O)[C@@H]12` (some centres undefined), the Potency [6] is reported as “inactive”, the Potency [4] is reported as “inactive” and the Potency [8] is reported as “inactive”.
With `CC[C@H](C)[C@H]1NC(=O)[C@@H](NC(=O)C(C)C)[C@@H](C)OC(=O)[C@H](COC(=O)CNC(C)=O)NC(=O)[C@@H]([C@@H](C)O)NC(=O)[C@H](Cc2ccccc2)N(C)C(=O)[C@H](c2ccc(OC)cc2)NC1=O` (Isobutyryl-T[d(aIle)][Phg(4-OMe)][NMeF][d(aThr)]S([Gly-Ac]); ester 1-C) the Potency [1] was “inactive”, the Potency [5] was “inactive” and the Potency [7] was “inactive”. The Potency [2] was “inactive” and the outcome [3] was “inactive”.
For `C=C[C@@]1(C)CC[C@@H]([C@H](C)C(=O)/C=C/C(C)(C)O)O1`, the Potency [2] was 26.4 µM (active).
For `C[C@]12CC[C@]3(C1)[C@H](CC2=O)C[C@@H](OC(=O)c1ccccc1)[C@H]1[C@](C)(C(=O)O)CCC[C@@]13C`, the Potency [2] was 13.2 µM (active) and the Potency [8] was “inactive”.
In the case of `C=CC(CCCCC)C1C(=O)NC(=O)C1C(=O)C1C(/C=C/C)C=CC2CC(C(=O)O)CC(C)C21` (centres undefined), the Potency [9] is reported as 9.43 µM (active) and the Potency [6] is reported as “inactive”.
With `C=C1CC[C@@H](Br)C(C)(C)[C@]12CC=C(C)C(=O)C2` the Potency [1] was “inactive”, the Potency [5] was “inactive” and the Potency [2] was “inactive”.
With `C/C=C(/C)c1cc(O)c(C)c2c1Oc1cc(O)cc(C)c1C(=O)O2` the Potency [5] was “inactive”, the Potency [2] was “inactive” and the Potency [6] was “inactive”.
With `CC(C)=CCC[C@]12c3cc4c(cc3CC[C@@]1(C)[C@H](C)CC[C@@H]2O)[nH]c1ccccc14` the Potency [7] was “inactive”, the Potency [6] was “inactive” and the outcome [3] was “inactive”.
For `COc1cc(/C=C/C(=O)OC[C@@H](Cc2ccc(O)c(OC)c2)[C@@H](COC(=O)/C=C/c2ccc(O)c(OC)c2)Cc2ccc(O)c(OC)c2)ccc1O`, the Potency [9] was 8.41 µM (active), the Potency [1] was 10.6 µM (active) and the Potency [5] was 9.43 µM (active).
In the case of `C=C(C)CC[C@H](Cc1c(O)cc(O)c2c1O[C@H](c1ccc(O)cc1)CC2=O)C(=C)C`, the Potency [9] is reported as “inactive”, the Potency [5] is reported as “inactive” and the Potency [7] is reported as “inactive”. The Potency [2] was “inactive”.
In the case of `CO[C@H]1[C@@H](OC(=O)/C(C)=C\[C@@H]2O[C@@H]2[C@H]2O[C@H]2C)[C@H](O)[C@H](OCC23C[C@@H]4[C@H](C)CC[C@H]4C4(C=O)CC2C=C(C(C)C)C34C(=O)O)O[C@@H]1C` (some centres undefined), the Potency [1] is reported as “inactive”, the Potency [5] is reported as “inactive” and the Potency [7] is reported as “inactive”. The Potency [6] was “inactive” and the outcome [3] was “inactive”.
In the case of `CN1CC[C@]2(c3cccc4c3N[C@H]3N(C)CC[C@@]43[C@]34CCN(C)[C@H]3Nc3ccccc34)c3ccccc3N[C@H]12`, the Potency [1] is reported as 18.8 µM (active), the Potency [5] is reported as 21.1 µM (active) and the Potency [7] is reported as 14.9 µM (active). For the same compound, the Potency [2] was 7.43 µM (active) and the Potency [4] was 21.7 µM (active).
For `C/C1=C/[C@@H](C)[C@H](O)[C@@H](O)/C=C/CC/C=C/C(=O)O[C@@H]1[C@H](C)C(=O)CCCC1CC(=O)NC(=O)C1`, the Potency [1] was “inactive”, the Potency [5] was “inactive” and the Potency [7] was “inactive”. For the same compound, the Potency [6] was “inactive”, the Potency [4] was “inactive” and the Potency [8] was “inactive”.
With `C/C(=C\CC[C@@H](C)[C@H]1CC[C@]2(C)C3=CCC4C(C)(C)[C@@H](O)C[C@@H](O)[C@]4(C)C3[C@H](O)C[C@@]12C)CO` (some centres undefined) the Potency [6] was “inactive” and the Potency [4] was “inactive”.
In the case of `CC[C@H]1[C@H](C)[C@H](c2cc(OC)c(OC)cc2OC)[C@@H](C)[C@H](c2cc(OC)c(OC)cc2OC)[C@@]12C=C(OC)C(=O)C=C2OC`, the Potency [2] is reported as 18.7 µM (active) and the outcome [3] is reported as “inactive”.
With `CC(C)[C@]12CC[C@@]3(C)[C@H](C)CC[C@H](O)[C@@]3(CC1)c1cc3c(cc12)[nH]c1ccccc13` the Potency [7] was “inactive” and the Potency [4] was “inactive”.
For `C/C=C/C1C=CC2CC(C)CC(C)C2C1C(=O)CC(=O)NC(CO)C/C=C/CCCCC` (centres undefined), the Potency [8] was 6.09 µM (active).
In the case of `C[C@]12CCC[C@](C)(C(=O)O)[C@@H]1CC[C@@]1(C)c3cocc3CC[C@H]21`, the Potency [1] is reported as “inactive”, the Potency [7] is reported as “inactive” and the Potency [2] is reported as “inactive”. For the same compound, the Potency [6] was “inactive”, the outcome [3] was “inactive” and the Potency [4] was “inactive”.
For `CCC(=O)N[C@@H](C[C@H](C)C(Cl)(Cl)Cl)C(=O)N1C(=O)C=C(OC)[C@@H]1CC(C)C`, the Potency [1] was “inactive”, the Potency [5] was “inactive” and the Potency [6] was “inactive”. For the same compound, the Potency [4] was “inactive” and the Potency [8] was “inactive”.
For `O=C1CC2OCC=C3CN4C5CC3C2[C@@H]2N1c1ccccc1[C@]52C[C@@H]4C1=C[C@H]2C3CC4N(CC[C@@]45c4ccccc4N(C1=O)[C@@H]25)C/C3=C/CO` (some centres undefined), the Potency [9] was 21.1 µM (active), the Potency [5] was 16.8 µM (active) and the Potency [2] was 16.6 µM (active). The Potency [4] was 24.3 µM (active).
In the case of `COc1ccc2[nH]c3c(c2c1)CCN1C[C@H]2C[C@@H](OC(=O)c4cc(OC)c(OC)c(OC)c4)[C@H](OC)[C@@H](OC)[C@H]2C[C@H]31`, the Potency [9] is reported as 13.3 µM (active), the Potency [5] is reported as 13.3 µM (active) and the Potency [2] is reported as 20.9 µM (active). The Potency [8] was 6.09 µM (active).
